The whole screen tested about 400,000 compounds, of which about 13,000 (3.2%) were called active. Where a call stands in place of a potency, no number is given. About 18% were inconclusive and are not listed. Calls come from the whole dose curve; as a rule, active = well fitted cell-killing curve with a large enough effect; inconclusive = small, poorly fitted or top-dose-only effect, or effect the other way; inactive = flat fitted curve, though single readings scatter. The sample as a whole holds a higher share of actives than the screen did.
Potency is the fitted concentration of half-maximal effect.

This experiment can be described thus: qHTS assay for MDR1-selective chemotherapeutics: Primary screen using the drug-selected MDR subline cells KB-V1. Note: nearly all actives have a fitted effect of over 60% in size. The settings on record: KB-V1 MDR cells viability, CellTiter-Glo, 72 h; series mostly up to 46.1 µM. The method in brief:
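KB-V1 cells (P-gp-expressing MDR subline of KB-3-1) in phenol-red-free DMEM with 10% FBS were exposed to library compounds over a concentration series for 72 h at 37 degrees C. Viability read by CellTiter-Glo luminescence; concentration-effect curves fitted after normalization.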
(In qHTS, concentration-response curves come from the screen itself.)
Regarding `O=C(CNCc1cccs1)Nc1cc(S(=O)(=O)N2CCCC2)ccc1Cl`, the Potency result is “inactive”.

Regarding `COc1cc(/C=N/NC(=O)c2ccoc2C)ccc1OCCN1CCCCC1`, the Potency entry was “inactive”.

Turning to `Cc1nnc(-c2ccc(Oc3ccc(C)c(C)c3)c([N+](=O)[O-])c2)o1`, the Potency is 14.6 µM (active).

Regarding `COc1ccc2[nH]c3c(C)c4cc[n+](C)cc4c(C)c3c2c1`, the Potency entry was “inactive”.

For `CCCCNC(=O)C1CCCN(c2nnc(C)c3c(C)n(-c4ccc(Cl)cc4)nc23)C1` (centres undefined), the Potency result is “inactive”.

As for `CN(C)/C=C/c1c(C#N)c(=O)ncn1Cc1ccccc1`, the Potency entry was “inactive”.

`COc1ccc(CCNC(=S)N2CCN(S(=O)(=O)c3ccc(Cl)cc3)CC2)cc1`: the Potency result is “inactive”.

Turning to `Cc1nn(-c2ccc(F)cc2)c(-n2cccc2)c1C(=O)N1CCN(c2ccccc2)CC1`, the Potency was 20.6 µM (active).

For the compound `CC1=C(C(=O)N2CCOCC2)CC(CC(=O)NCc2ccco2)C(=O)N1Cc1ccc(F)cc1` (centres undefined), the Potency entry is “inactive”.

Consider `COCCOCCn1cnc2ccccc21`, for which the Potency entry was “inactive”.

As for `N#Cc1nc(NCc2ccc(Cl)c(Cl)c2)c2ncn(CCCO)c2n1`, the Potency entry is “inactive”.

For the compound `COc1ccccc1/C=C/C(=O)NC1CC2CCC1C2` (centres undefined), the Potency result is “inactive”.

Consider `CCOC(=O)c1cnc(SCC(=O)NCc2ccco2)nc1N`, for which the Potency result is “inactive”.

`O=C(CN1CCOCC1)N1CCCc2c1c(=O)oc1ccc(OCc3ccccc3)cc21`: the Potency was 18.4 µM (active).

Regarding `COc1ccc(NC(=O)C2Cc3c(-c4ccc5c(c4)OCO5)ccnc3O2)cn1` (centres undefined), the Potency is 20.6 µM (active).

For `N#Cc1ccccc1NC(=O)c1cccc(COc2ccc(Cl)cc2Cl)c1`, the Potency result was “inactive”.

As to `COc1ccc(Nc2ncnc3ccc(Br)cc23)c(OC)c1`, the Potency entry was “inactive”.

Take `CSCCC(NC(=O)c1ccccc1)C(=O)N1CCCCCCC1` (centres undefined): the Potency entry was “inactive”.

With `COc1ccccc1N1CCN(C(=O)c2cc(=O)c3cc(C)cc(C)c3o2)CC1`, the Potency was 0.206 µM (active).

As to `COC(=O)c1ccc(COc2ccc(/C=N/NC(=O)C(=O)Nc3ccc(OC)cc3)cc2OC)o1`, the Potency result was “inactive”.

`O=C(NC1CCCC1)C(c1ccccn1)N(C(=O)c1csnn1)C1CCCC1` (centres undefined): the Potency was 20.6 µM (active).

Consider `O=C(C[C@H]1CC[C@@H](NC(=O)c2ccncc2)[C@@H](CO)O1)NCC1CC1`, for which the Potency result is “inactive”.

With `COc1cccc(CNS(=O)(=O)c2ccc3c(c2)CC(C)N3C(C)=O)c1` (centres undefined), the Potency result was “inactive”.

Turning to `OCCN1CCN(c2ncnc3c2ncn3[C@H]2CN(Cc3ccco3)C[C@@H](CO)O2)CC1`, the Potency result is “inactive”.

Regarding `O=C(OCc1ccc(-c2ccccc2)cc1)c1cccc(O)c1`, the Potency entry is “inactive”.

As for `O=C1c2ccccc2C(=O)N1CCCCCCN1C(=O)c2ccccc2C1=O`, the Potency entry was “inactive”.

In the case of `COC(=O)c1c(NC(=O)CN(c2ccc(C)c(C)c2)S(C)(=O)=O)sc2c1CCCC2`, the Potency result is “inactive”.

Take `N#CCSc1nc2ccc(N3CCOCC3)cc2c(=O)n1CCc1ccccc1`: the Potency was 3.26 µM (active).

For `Cc1cc2oc(=O)cc(CN(C)Cc3ccccc3)c2cc1Cl`, the Potency entry was “inactive”.

As for `Cc1cc(=O)oc2cc(OCC(=O)Nc3nnc(C4CC4)s3)ccc12`, the Potency result is “inactive”.

`C[C@H](CO)N1C[C@H](C)[C@@H](CN(C)C(=O)c2cnccn2)Oc2ncc(Br)cc2C1=O`: the Potency entry was “inactive”.

On to `NC(N)=Nc1nc(-c2ccccc2)c2cc(Cl)ccc2n1`, for which the Potency entry was “inactive”.

`CCc1nnc(NC(=O)C2CC(=O)N(c3ccc4c(c3)OCCO4)C2)s1` (centres undefined): the Potency entry was “inactive”.

Regarding `CCOC(=O)C1CCCN(C(=O)c2ccc(N(C)C)cc2)CC1` (centres undefined), the Potency result is “inactive”.

In the case of `COc1ccccc1N=Cc1c(O)c2ccccc2oc1=O`, the Potency entry was “inactive”.

Take `CCCC(=O)N1CCC1(C)C(=O)NS(=O)(=O)c1ccc(Cl)cc1` (centres undefined): the Potency result is “inactive”.

As to `COC(=O)c1ccccc1S(=O)(=O)Nc1ccc(OC)cc1`, the Potency entry is “inactive”.

As for `Cc1cc(NC(=O)CSc2nnc(-c3ccco3)n2N)no1`, the Potency entry was “inactive”.

As for `O=C(OC1CC2CC1[C@H]1CCCCN1C2=O)N1CCOCC1` (some centres undefined), the Potency entry is “inactive”.

As for `CCn1c(SCC(=O)Nc2ccc3c(c2)OCCO3)nc2c(c1=O)SC(C)C2` (centres undefined), the Potency was 4.11 µM (active).

For `O=C(c1cc(C2CCCCN2S(=O)(=O)c2ccccc2)on1)N1CCOCC1` (centres undefined), the Potency entry is “inactive”.

`O=C(Nc1cc(S(=O)(=O)Nc2ccc(Cl)cc2)ccc1O)c1ccc(F)cc1F`: the Potency is 23.1 µM (active).

For the compound `COc1ccc2c(c1)C(c1cccs1)=NNC(c1cccnc1)=N2`, the Potency result is “inactive”.

`Fc1ccc(-c2nnc(CSc3nnc(-c4ccc5c(c4)OCO5)o3)o2)cc1`: the Potency entry is “inactive”.

For `Cc1ccc(S(=O)(=O)N2C[C@@H](C)[C@]3(C2)[C@H](O)[C@H](OC(=O)NCc2ccccc2)C[C@H]2C(=O)N(c4ccccc4)C(=O)[C@H]23)cc1`, the Potency entry was “inactive”.

Regarding `O=C(NCc1ccc(F)cc1)c1cc(C2CCCCN2C(=O)C2CCCCC2)on1` (centres undefined), the Potency result was “inactive”.

Consider `CCOc1ncccc1C(=O)OCC(=O)N1c2ccccc2CC1C` (centres undefined), for which the Potency entry is “inactive”.

With `CCC(C)C(CO)NC(=O)/C=C/[C@H]1O[C@@H](n2cnc3c(NC(=O)c4ccccc4)ncnc32)[C@H](O)[C@@H]1O` (some centres undefined), the Potency entry was “inactive”.

With `Cc1ccc(-n2ncc3c(N4CCC(C(N)=O)CC4)ncnc32)cc1`, the Potency result is “inactive”.

For the compound `CCn1c(SCC(=O)Nc2nccs2)nnc1-c1ccco1`, the Potency result is “inactive”.

Regarding `CC(C)N(C(=O)CN1CCN(S(=O)(=O)c2ccc(Br)s2)CC1)C(C)C`, the Potency was 23.1 µM (active).

In the case of `COC(=O)C(Cc1c[nH]c2ccccc12)NC(=O)CCNC(=O)c1ccco1` (centres undefined), the Potency result was “inactive”.

For `COC(=O)c1ccc2nc(-c3cccc(Br)c3)c(Cc3ccc(OC)cc3C)n2c1`, the Potency result is “inactive”.

Take `Cc1ccc(S(=O)(=O)N(C)CC(=O)NCC(c2ccc(F)cc2)N2CCOCC2)cc1` (centres undefined): the Potency result was “inactive”.

In the case of `O=S1(=O)CC(N2CCN(CCO)CC2)CN1Cc1cn(Cc2cccc(Cl)c2)nn1` (centres undefined), the Potency entry was “inactive”.

As for `CCNC(=O)C1(C)CCCN(C(=O)c2c(C)noc2C)C1` (centres undefined), the Potency result was “inactive”.

Regarding `N#CC1=C(SCc2ccccc2)NC(=O)C(C#N)C12CCCC2` (centres undefined), the Potency is 14.6 µM (active).

`CC(C)(C)OC(=O)N(Cc1ccccc1)Cc1ccc(OCc2cccc(NC(=O)c3ccccc3)c2)cc1`: the Potency entry was “inactive”.

As to `Nc1ncnc2c1ncn2[C@@H]1O[C@H](C(=O)NCC(F)(F)F)[C@@H](O)[C@H]1O`, the Potency entry is “inactive”.

For the compound `CN(c1ccccc1)S(=O)(=O)c1ccc(C(=O)N2CCN(c3ccccc3Cl)CC2)cc1`, the Potency entry was “inactive”.

Regarding `Cc1ccc(CC2(C)C(=O)Nc3ccc(OC(F)(F)F)cc32)cc1` (centres undefined), the Potency entry is “inactive”.

`CC(=O)c1ccc(OCC(=O)N(C)C2CCS(=O)(=O)C2)cc1` (centres undefined): the Potency entry is “inactive”.

For the compound `CS(=O)(=O)N1CCN(c2ccc(C(=O)NC3C4CC5CC(C4)CC3C5)cc2[N+](=O)[O-])CC1` (centres undefined), the Potency is 11.6 µM (active).

As for `CCNC(=O)CCc1nc(-c2ccc(C)cc2)no1`, the Potency result is “inactive”.

As to `COc1ccc(NC(=O)C2(C)Cc3c(-c4ccc(C(N)=O)cc4)ccnc3O2)cc1` (centres undefined), the Potency result was “inactive”.

Regarding `O=C(OCc1nc2ccccc2[nH]1)C1CCCCC1`, the Potency entry is “inactive”.

For `Cc1cccc(NC(=O)N(Cc2cc3cc(C)cc(C)c3[nH]c2=O)CC2COCCO2)c1` (centres undefined), the Potency result is “inactive”.

Consider `Cc1nn(-c2ccccc2)c(C)c1/C=C/C(=O)OC(C)C(N)=O` (centres undefined), for which the Potency is 23.1 µM (active).

Consider `CC(=O)c1ccc(N2CCN(C(=O)c3ccc(Cl)c(S(=O)(=O)NC4CC4)c3)CC2)c(F)c1`, for which the Potency result is “inactive”.

In the case of `CCc1ccccc1N1CN(Cc2ccco2)CNC1=S`, the Potency entry is “inactive”.

With `Cc1ccc(S(=O)(=O)c2c(N)n(C)c3nc4ccccc4nc23)cc1`, the Potency entry is “inactive”.

Take `COCC(=O)N(C)C[C@H]1Oc2cc(Br)ccc2S(=O)(=O)N([C@H](C)CO)C[C@H]1C`: the Potency result was “inactive”.

Consider `CCOC(=O)C1CCN(c2ncnc3c2oc2ccc(Br)cc23)CC1`, for which the Potency is 20.6 µM (active).

With `CN(C)c1ccc(/C=C/c2sc3ccccc3[n+]2CCCCBr)cc1`, the Potency entry was “inactive”.

Regarding `CCOC(=O)c1ccc(NC(=O)C2CC(=O)N(c3ccc4c(c3)OCCO4)C2)cc1` (centres undefined), the Potency result is “inactive”.

As for `CCCn1nc(NS(=O)(=O)c2ccc(F)cc2)c2cc3ccccc3nc21`, the Potency entry is “inactive”.

As for `C[C@@H]1CN([C@H](C)CO)S(=O)(=O)c2ccc(C#C[C@@H](C)O)cc2O[C@@H]1CN(C)Cc1ccc(-c2ccccc2)cc1`, the Potency entry was “inactive”.

With `Cc1ccc(S(=O)(=O)CCC(=O)OCC(=O)N(C)C2CCS(=O)(=O)C2)cc1` (centres undefined), the Potency entry was “inactive”.

As for `CCCCN1CC(N2CCN(Cc3cccc(C)c3)CC2)CS1(=O)=O` (centres undefined), the Potency entry is “inactive”.

For `O=C(Nc1nnc(S(=O)(=O)N2CCCc3ccccc32)s1)c1cccc(F)c1`, the Potency entry was “inactive”.

As to `Cc1nn(CC(=O)NCCc2ccccc2)c(=O)c2c1sc1ccccc12`, the Potency result is “inactive”.

On to `COc1ccc(OC)c(NC(=O)C2CCCN2S(=O)(=O)c2ccc3c(c2)CC(C)N3C(C)=O)c1` (centres undefined), for which the Potency result is “inactive”.

In the case of `O=c1ccc(S(=O)(=O)N2CCCC2)cn1Cc1nc(-c2ccccc2)no1`, the Potency result was “inactive”.

For `O=C(NCC1CCCO1)c1ccc2ccccc2n1` (centres undefined), the Potency entry was “inactive”.

Take `CC1(C)N=C(SCc2ccccc2Cl)c2ccccc2N1`: the Potency result is “inactive”.

On to `O=C(Nc1nc(-c2ccc3c(c2)OCO3)cs1)c1ccncc1`, for which the Potency is 2.59 µM (active).

As for `O=C(NNC(=O)c1ccccc1O)c1ccccc1O`, the Potency was 0.517 µM (active).

Regarding `Cc1cccc2cc(CN(Cc3cccs3)C(=S)NCc3ccco3)c(=O)[nH]c12`, the Potency was 3.66 µM (active).

Consider `COCCn1c(SCC(=O)Nc2cc(OC)ccc2OC)nc2c(c1=O)SC(C)C2` (centres undefined), for which the Potency result was “inactive”.

With `Cc1cc(C(=O)OCC(=O)NCc2ccco2)c(C)n1-c1ccccc1`, the Potency is 2.59 µM (active).

`COc1ccccc1N1CCN(Cc2ccc(OC)c3ccccc23)CC1`: the Potency is 16.4 µM (active).

For `COc1ccc(NC(C)=O)cc1NC(=O)CN1CCN(c2ccc(F)cc2)CC1`, the Potency entry was “inactive”.

Take `O=C(CSc1ncc(-c2ccccc2)[nH]1)Nc1ccc(F)cc1F`: the Potency result was “inactive”.

For the compound `Cc1nnc2n1N=C(c1ccccc1)CS2`, the Potency result was “inactive”.

`Cc1cc(C)c2sc(NC(=O)c3ccc(S(=O)(=O)N4CCCC4)cc3)nc2c1`: the Potency result was “inactive”.

`COc1ccc2nc(-c3ccccn3)ccc2c1`: the Potency result is “inactive”.

In the case of `CCOc1ccc(CCN2C(=O)C(=O)N([C@@H](Cc3ccc(O)cc3)CN3CCC[C@H]3CN3C(=O)C(=O)NC[C@@H]3CC(C)C)C[C@@H]2Cc2ccccc2)cc1`, the Potency entry was “inactive”.

Turning to `Cc1cc(O)ccc1-c1cc(C(=O)NCc2cc(C(F)(F)F)cc(C(F)(F)F)c2)[nH]n1`, the Potency entry is “inactive”.

Consider `NS(=O)(=O)c1ccc(CCNC(=O)CCCCCn2c(=O)[nH]c3ccccc3c2=O)cc1`, for which the Potency entry is “inactive”.

With `CN1CCN(c2ccncc2S(=O)(=O)N2CCCC2)CC1`, the Potency entry is “inactive”.

Regarding `CCOC(=O)N1CCN(S(=O)(=O)c2cc(Br)cc3c2N(C(=O)C2CC2)CC3)CC1`, the Potency result is “inactive”.

Take `Cn1c(=O)n(C)c2cc(/C=N/NC(=O)c3cccc(Br)c3)ccc21`: the Potency entry is “inactive”.

As for `CCOc1ccccc1NC(=O)Cc1cccs1`, the Potency entry is “inactive”.

In the case of `CCOC(=O)c1ccc(NC(=O)Cn2cnc3cc(C)c(C)cc32)cc1`, the Potency entry is “inactive”.

Values taken from PubChem BioAssay AID1347076 (National Center for Advancing Translational Sciences (NCATS), 2019).
